Laboratory results as given in PubChem BioAssay AID1159580 (chemical genetic matrix, 2015).
Several values for one entry are separate records, joined by “and”; a condition that tells them apart may be missing. Equal entries are not always repeated. About 2,000 (36%) of roughly 5,500 compounds were called active. About 18% were inconclusive and are not listed. No stated cut-off is given here; in the data, active means normalized growth mostly below about 0.91 (no sharp cut-off); inconclusive means no clear call, values can overlap the other calls; inactive means mostly above about 0.92. The list shows a part of the results.

Assay: chemical genetic growth profiling, strain panel (AID 1159580);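 further: tested at 20 µM; growth read once vehicle control cultures reached saturation at 30 °C; 1 = growth at the plate median or of vehicle wells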
Settings: S. cerevisiae deletion strains, growth OD

Measured: normalized growth

CCC(=O)O[C@H]1CCC2C3CCc4cc(O)ccc4C3CC[C@@]21C (stereo partly drawn)
0.968 (inactive) and 0.298 (active): locus YHR030C, strain SLT2, stronger effect = lower value
inactive: locus YAL021C, strain ccr4, stronger effect = lower value 0.97 | locus YAL026C, strain drs2, stronger effect = lower value 1 | locus YAL030W, strain snc1, stronger effect = lower value 0.988 | locus YBL061C, strain skt5, stronger effect = lower value 0.98 | locus YBR009C, strain hhf1, stronger effect = lower value 0.957 | locus YBR021W, strain FUR4, stronger effect = lower value 0.908 | locus YBR023C, strain chs3, stronger effect = lower value 0.981 | locus YBR171W, strain sec66, stronger effect = lower value 0.997 | locus YBR229C, strain ROT2, stronger effect = lower value 0.999 | locus YBR231C, strain swc5, stronger effect = lower value 0.974 | locus YBR279W, strain paf1, stronger effect = lower value 1 | locus YCL011C, strain gbp2, stronger effect = lower value 0.962 | locus YCL016C, strain dcc1, stronger effect = lower value 0.992 | locus YCL029C, strain bik1, stronger effect = lower value 0.994 | locus YCL061C, strain MRC1, stronger effect = lower value 0.991 | locus YCL069W, strain vba3, stronger effect = lower value 0.997 | locus YCR088W, strain abp1, stronger effect = lower value 0.991 | locus YDL005C, strain med2, stronger effect = lower value 0.966 | locus YDL035C, strain GPR1, stronger effect = lower value 0.975 | locus YDL040C, strain nat1, stronger effect = lower value 1 | locus YDL101C, strain DUN1, stronger effect = lower value 0.951 | locus YDL134C, strain PPH21, stronger effect = lower value 0.956 | locus YDL185W, strain tfp1, stronger effect = lower value 1.01 | locus YDL192W, strain arf1, stronger effect = lower value 1.01 | locus YDR001C, strain nth1, stronger effect = lower value 0.994 | locus YDR069C, strain doa4, stronger effect = lower value 0.97 | locus YDR101C, strain arx1, stronger effect = lower value 0.986 | locus YDR137W, strain rgp1, stronger effect = lower value 0.854 | locus YDR150W, strain NUM1, stronger effect = lower value 1 | locus YDR162C, strain NBP2, stronger effect = lower value 0.993 | locus YDR297W, strain sur2, stronger effect = lower value 0.989 | locus YDR318W, strain mcm21, stronger effect = lower value 1 | locus YDR334W, strain swr1, stronger effect = lower value 0.962 | locus YDR335W, strain msn5, stronger effect = lower value 0.99 | locus YDR388W, stronger effect = lower value 0.987 | locus YDR502C, strain sam2, stronger effect = lower value 0.997 | locus YEL003W, strain gim4, stronger effect = lower value 0.984 | locus YEL037C, strain rad23, stronger effect = lower value 0.995 | locus YEL061C, strain CIN8 (second series), stronger effect = lower value 0.969 | locus YEL061C, strain CIN8, stronger effect = lower value 0.999 | locus YER015W, strain faa2, stronger effect = lower value 0.988 | locus YER016W, strain bim1, stronger effect = lower value 0.996 | locus YER110C, stronger effect = lower value 1.02 | locus YER111C, strain swi4, stronger effect = lower value 0.974 | locus YER155C, strain BEM2 (second series), stronger effect = lower value 0.988 | locus YER167W, strain BCK2, stronger effect = lower value 0.933 | locus YFR010W, strain ubp6, stronger effect = lower value 0.956 | locus YGL078C, strain dbp3, stronger effect = lower value 1.01 | locus YGL086W, strain mad1, stronger effect = lower value 0.985 | locus YGL167C, strain pmr1, stronger effect = lower value 0.98 | locus YGL173C, strain kem1, stronger effect = lower value 0.986 | locus YGL227W, strain vid30, stronger effect = lower value 0.976 | locus YGL240W, strain doc1, stronger effect = lower value 0.972 | locus YGL248W, strain PDE1, stronger effect = lower value 0.961 | locus YGL253W, strain hxk2, stronger effect = lower value 1 | locus YGR135W, strain pre9, stronger effect = lower value 1.01 | locus YGR252W, strain gcn5, stronger effect = lower value 0.973 | locus YHR013C, strain ard1, stronger effect = lower value 0.885 | locus YHR027C, strain rpn1, stronger effect = lower value 0.992 | locus YHR079C, strain IRE1 (second series), stronger effect = lower value 1.01 | locus YHR094C, strain hxt1, stronger effect = lower value 0.997 | locus YHR129C, strain ARP1, stronger effect = lower value 0.932 | locus YHR142W, strain chs7, stronger effect = lower value 0.931 | locus YHR200W, strain rpn10, stronger effect = lower value 1.01 | locus YIL066C, strain RNR3, stronger effect = lower value 0.927 | locus YIL073C, strain SPO22, stronger effect = lower value 0.781 | locus YIL125W, strain kgd1, stronger effect = lower value 1 | locus YIR030C, strain dcg1, stronger effect = lower value 1 | locus YJL092W, strain hpr5, stronger effect = lower value 0.984 | locus YJL095W, strain BCK1 (second series), stronger effect = lower value 0.996 | locus YJL115W, strain asf1, stronger effect = lower value 0.988 | locus YJL134W, strain LCB3, stronger effect = lower value 0.993 | locus YJL154C, strain vps35, stronger effect = lower value 0.995 | locus YJL166W, strain qcr8, stronger effect = lower value 0.989 | locus YJL168C, strain set2, stronger effect = lower value 1 | locus YJL187C, strain SWE1 (second series), stronger effect = lower value 0.925
active: locus YAL013W, strain DEP1, stronger effect = lower value 0.7 | locus YDL074C, strain BRE1, stronger effect = lower value 0.447 | locus YDR159W, strain sac3, stronger effect = lower value 0.596 | locus YDR195W, strain ref2 0.209 | locus YDR392W, strain spt3, stronger effect = lower value 0.531 | locus YER155C, strain BEM2, stronger effect = lower value 0.295 | locus YGR229C, strain SMI1, stronger effect = lower value 0.584 | locus YHR079C, strain IRE1, stronger effect = lower value 0.538 | locus YJL095W, strain BCK1, stronger effect = lower value 0.756 and 0.227 | locus YJL129C, strain trk1, stronger effect = lower value 0.814 | locus YJL164C, strain tpk1, stronger effect = lower value 0.904
